Compounds with a hit are over-represented: about 19% of the library has one in this group of screens.
TDP1 cell noCPT – qHTS for Inhibitors of human tyrosyl-DNA phosphodiesterase 1 (TDP1): qHTS in cells in absence of CPT | DT40 Tdp1-/- hTDP1 cells, no CPT, ATP luminescence, 48 h | Potency, µM (highest dose often 46.2 µM), without a hit: at the top dose activity change, negative = growth inhibition, hits mostly inhibitors | hit rate 15% among 420,000 | AID 686978, 2013; further: nearly all actives have a fitted effect of over 55% in size
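Chicken DT40 Tdp1-/- cells stably complemented with human TDP1 were seeded at 400 cells/well with DMSO in place of 20 nM camptothecin. After compound pinning, cells grew at least 48 hr at 37 °C; viability read by CellTiter-Glo luminescence.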
VP16 counter – Gal4-VP16 reporter inhibition counter-screen; Drosophila S2 Gal4-VP16 UAS-luciferase, luminescence, 20 h; Potency, µM (series often up to 53.6 µM), inactives show top-dose activity, negative = inhibition, usual class: inhibitors; hit rate 3.5% among 310,000; AID 2546;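 further: Gal4-VP16 expression switched on by copper sulfate through the metallothionein promoter; nearly all actives have a fitted effect of over 50% in size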
TDP1 cell CPT – DT40-hTDP1 cell growth loss with CPT; Potency, µM (series often up to 46.2 µM), for the others: at the highest dose activity change, negative = growth inhibition, hits mostly inhibitors; chicken DT40 Tdp1-/-;hTDP1 cells + 20 nM CPT, ATP luminescence, 48 h; AID 686979; hit rate 12% among 420,000; further: nearly all actives have a fitted effect of over 55% in size
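Chicken DT40 Tdp1-/- cells complemented with human TDP1, 400 cells/well, exposed to compounds plus 20 nM camptothecin for at least 48 h at 37 C; viability read as ATP content by CellTiter-Glo luminescence.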
TDP1 block – inhibitors of human tyrosyl-DNA phosphodiesterase TDP1. Q9NUW8. recombinant TDP1, AlphaScreen DNA substrate cleavage. Potency, µM (top dose mostly 130 µM), for the others: top-dose activity change, negative = inhibition, most hits filed as inhibitors. hit rate 0.28% among 350,000. AID 485290; further: nearly all actives have a fitted effect of over 40% in size
Target sequence (Q9NUW8 whole entry, looked up): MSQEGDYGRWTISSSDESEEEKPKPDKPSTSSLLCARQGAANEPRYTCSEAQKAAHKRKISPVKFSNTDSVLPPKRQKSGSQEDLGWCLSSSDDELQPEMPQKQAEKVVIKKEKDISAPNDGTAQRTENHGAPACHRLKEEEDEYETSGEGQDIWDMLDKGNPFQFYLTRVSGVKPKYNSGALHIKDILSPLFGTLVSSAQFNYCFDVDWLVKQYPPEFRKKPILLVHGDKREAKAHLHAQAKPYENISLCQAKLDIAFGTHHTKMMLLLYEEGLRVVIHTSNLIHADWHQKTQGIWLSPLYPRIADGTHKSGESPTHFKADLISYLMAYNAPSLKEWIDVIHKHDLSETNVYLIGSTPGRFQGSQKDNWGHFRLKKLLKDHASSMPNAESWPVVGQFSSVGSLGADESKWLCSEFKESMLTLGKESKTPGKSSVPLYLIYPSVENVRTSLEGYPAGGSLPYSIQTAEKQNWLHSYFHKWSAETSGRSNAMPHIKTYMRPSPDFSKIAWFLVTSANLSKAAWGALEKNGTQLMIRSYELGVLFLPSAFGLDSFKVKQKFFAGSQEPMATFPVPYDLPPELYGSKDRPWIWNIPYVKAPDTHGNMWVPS
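Here, a 5' biotin and 3' phosphotyrosine-FITC DNA oligonucleotide reports Tdp1 activity: intact substrate bridges AlphaScreen beads, while cleavage leaves a 3' phosphate and drops signal. All incubations at room temperature.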
RORg inh – inhibitors of mouse ROR gamma transcriptional activity | P51450 | Drosophila S2 Gal4-RORgamma UAS-luciferase reporter, 20 h | Potency, µM (doses to about 53.6 µM), inactives show at the highest dose activity change, negative = inhibition, actives largely listed as inhibitors | hit rate 5.4% among 310,000 | AID 2551; further: nearly all actives have a fitted effect of over 60% in size
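Compounds are pin-transferred onto Drosophila Schneider cells expressing a copper-inducible Gal4–ROR gamma transactivation domain fusion. After 1 hr, copper sulfate is added to 700 uM final; luciferase is read 20 hr later.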
Numbers without * were called inactive; u = inconclusive; x = not tested or not shown; [ ] = dose if it differs, or a comment. The call rests on the fitted dose curve; in most records, active means well fitted curve in the direction sought with a large enough effect; inconclusive means small, poorly fitted or top-dose-only effect, or another doubt; inactive means no such curve, though single readings can be large; an effect the other way counts as inactive or inconclusive. On the % scale 0 is the no-effect control and ±100 the full control effect; potency means the concentration at half of the fitted maximal effect.

SMILES	TDP1 cell noCPT	VP16 counter	TDP1 cell CPT	TDP1 block	RORg inh
COc1ccc(N2C(=O)CN(Cc3cc(OC)c(OC)c(OC)c3)C2=S)cc1	23µM*	-1%	16µM*	5%	22%
C=C1CCN([C@@H](CC(C)C)C(=O)NCc2ccc(OC)cc2)S(=O)(=O)c2ccccc21	23µM*	x	u	x	x
COc1ccc(OC)c(-n2c(=O)c3ccccc3c3ccccc3c2=O)c1	-37%	-9%	-24%	0%	-43%
COC(=O)c1sccc1S(=O)(=O)Nc1ccc(C(O)(C(F)(F)F)C(F)(F)F)cc1	21µM*	x	18µM*	x	x
CC1CCN(C(=S)NC(=O)c2ccccc2)CC1	u	4.5µM*	u	5%	2.8µM*
CN(CC(=O)Nc1ccc(OC(F)(F)F)cc1)S(=O)(=O)c1ccc2c(c1)CCC(=O)N2	12µM*	x	u	6%	x
Cc1ccc(C(=O)NC2CC(C)(C)NC(C)(C)C2)cc1Cl	-2%	-10%	17%	5%	-8%
Cc1ccc(C)c(N(C)C(=O)c2cc3c(=O)[nH]c4ccc(C)cc4c3s2)c1	4.1µM*	-1%	16µM*	x	22%
CCc1ccc(NC(=O)C2CCN(S(=O)(=O)c3ccc4c(c3)CC(C)N4C(C)=O)CC2)cc1 (centres undefined)	10µM*	u	16µM*	x	-30%
CCOC(=O)c1c(NC(NC(C)=O)C(Cl)(Cl)Cl)sc(C(C)=O)c1C (centres undefined)	u	0%	u	-3%	38%
CCn1cc(/C=N/NC(=O)c2ccc(C#N)cc2F)c2ccccc21	-26%	10µM*	-24%	8%	-140%
CCCOC(=O)c1ccc(Oc2c(-c3ccc(OCC)cc3O)n[nH]c2C)cc1	18µM*	-4%	16µM*	-5%	-8%
CC(=O)Nc1cccc(-c2nnc(SCC(=O)c3ccc([N+](=O)[O-])cc3)o2)c1	x	x	x	3%	x
O=C(NCCc1nc2ccccc2n1CCCOc1ccccc1Cl)C1CCCCC1	7.1µM*	x	10µM*	-6%	x
COc1ccc(CCNC(=O)c2cccc(NC3=NC4CS(=O)(=O)CC4S3)c2)c(OC)c1 (centres undefined)	-4%	3%	-4%	x	0%
O=C(CCN1C(=O)C2CC=CCC2C1=O)Nc1nccs1 (centres undefined)	7%	x	9%	4%	x
CNc1cncc(-c2cccnc2)n1	0%	x	-4%	x	x
O=C1c2c(-c3ccc(Br)cc3)noc2CCN1Cc1cn(-c2ccccc2)nn1	u	x	21µM*	x	x
COc1ccc(CNC(=O)CC(c2ccc(OC)cc2)N2Cc3ccccc3C2=O)cc1 (centres undefined)	16µM*	x	u	-5%	x
Cc1cc(C)nc(N2CCN(c3ncnc4c3cnn4Cc3ccc(Cl)cc3Cl)CC2)n1	3.7µM*	-5%	u	8%	-20%
CCC[C@@H]1C[C@@]1(CCC)C(NC(=O)OCc1ccccc1)c1ccc(-c2ccccc2)cc1 (some centres undefined)	x	-17%	x	-3%	-39%
COc1ccc(NC(=O)CCNS(=O)(=O)c2ccc3c(c2)CC(C)N3C(=O)C2CC2)cc1 (centres undefined)	-28%	6%	u	2%	13%
CCCc1cc(C(=O)OC)c(NC(=O)CCC(=O)O)s1	-1%	4%[10 µM]	-6%	-3%	8%
Cc1ccc(NC2(c3nnnn3-c3c(C)cccc3C)CCCCC2)cc1	23µM*	u	u	8%	-31%
N#Cc1c(N)nc(-c2ccccc2)nc1-c1ccccc1	-2%	-9%	-3%	-2%	-18%
SMILES	TDP1 cell noCPT	VP16 counter	TDP1 cell CPT	TDP1 block	RORg inh
Cc1onc(-c2ccccc2Cl)c1C(=O)NC1CCCCCC1	16µM*	-16%	26µM*	x	8%
COc1ccc(CC(=O)Nc2ccccc2C(C)=O)cc1S(=O)(=O)N1CCOCC1	-7%	x	-2%	9%[0.505 µM]	x
O=C(O)c1ccc2c(c1Sc1ccccc1)C(=O)c1ccccc1C2=O	x	3%	x	-4%	0%
COc1ccc(-c2nc3cc(NC(=O)Cc4ccc(OC)c(OC)c4)ccc3o2)cc1	u	u	u	6%	u
CCOC(=O)c1ccccc1NC(=O)CN(c1ccccc1OC)S(=O)(=O)c1ccc(C)cc1	12µM*	x	u	5%	x
CCOC(=O)N1CCC(NC(=O)c2ccc3c(c2)N(Cc2ccccc2C)C(=O)c2ccccc2S3=O)CC1 (centres undefined)	u	x	u	6%	x
Cc1ccc(NCc2ccc([N+](=O)[O-])s2)cc1	-7%	25%	-12%	8%	5%
CC(c1cccs1)N(Cc1ccco1)C(=S)Nc1ccc(F)c(Cl)c1 (centres undefined)	20%	u	2%	2%	u
Cc1cccc(NC(=S)NC2CCCC2)c1C	0%	7.1µM*	1%	x	7.1µM*
COc1cc2c(cc1OC)C(c1ccc(-c3ccc(Cl)cc3Cl)o1)=NCC2	0.92µM*	20µM*	1.2µM*	5%	6.3µM*
C=CCN1C(=O)C(CC(=O)Nc2ccccc2)S/C1=N/c1nccs1 (centres undefined)	-12%	3%	-9%	9%	2%
O=C(COC(=O)c1cc([N+](=O)[O-])ccc1N1CCOCC1)NCc1ccccc1	-11%	x	-6%	x	x
COC(=O)[C@]12CCCCC=C1N(Cc1ccccc1)C(=O)[C@H](CC(=O)NCCCCc1ccccc1)C2	u	x	23µM*	x	x
CCN(CC)CCOc1ccc(-c2nc3cc(Cl)ccc3s2)cc1	4.7µM*	0%	4.7µM*	3%	7%
Cc1onc(-c2c(F)cccc2Cl)c1C(=O)NC(=S)NC1CCS(=O)(=O)C1 (centres undefined)	-19%	2%	-22%	6%	-31%
CN1C(C(=O)NCCc2cccs2)CC2Cn3c(nc4cc5ccccc5cc43)C21 (centres undefined)	u	2%	-23%	4%	16%
Cc1ccc2cc(CN(CC3CCCO3)C(=S)NCc3ccco3)c(=O)[nH]c2c1 (centres undefined)	-14%	-15%	-2%	3%	7%
N#Cc1c2n(c(=S)n(-c3ccccc3[N+](=O)[O-])c1=O)CCCCC2	-29%	-1%	-4%	5%	u
COCCCNC(=O)/C(C#N)=C/c1ccc(OCC(=O)O)c(OC)c1	-11%	u	-2%	-3%	33%
CCOc1ccc(NC(=S)NC(C)c2cccs2)cc1 (centres undefined)	u	5µM*	-27%	-5%	3.2µM*
OC[C@H]1O[C@H](n2cnc3c(NC4CCCC4)nc(Cl)nc32)[C@@H](O)[C@@H]1O	-3%	-10%	2%	12%[56.1 µM]	22%
CCN(CC(=O)Nc1ccccc1C(F)(F)F)C(=O)CCS(=O)(=O)c1ccc(Cl)cc1	-30%	x	u	x	x
